# Measurements reported in article PMC5540273 (PLoS ONE, 2017).
# Experiments:
# Details in all cases: concentration: 1 μM,replicates: in singlicate; n = 1
# [1] = test system: PIP5K1A
# [2] = test system: PIP5K1C
# [3] = test system: PIP5K2B
# [4] = test system: T1, PIP5K2C
# T1 construct: gene PIP4K2C
# [5] = test system: T2, PKAC-alpha
# T2 construct: gene PRKACA
# [6] = test system: T3, PKAC-beta
# T3 construct: gene PRKACB
# [7] = test system: PKMYT1
# [8] = test system: PKN1
# [9] = test system: PKN2
# [10] = test system: PLK2
# [11] = test system: PLK4
# [12] = test system: PRKCD
# [13] = test system: PRKCE
# [14] = test system: PRKCH
# [15] = test system: PRKCI
# [16] = test system: PRKCQ
# [17] = test system: PRKD1
# [18] = test system: PRKD2
# [19] = test system: PLK1
# [20] = test system: PLK3
# 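Also: KINOMEscan kinase panel screen.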
SMILES,%Inh [1] [%],%Inh [2] [%],%Inh [3] [%],%Inh [4] [%],%Inh [5] [%],%Inh [6] [%],%Inh [7] [%],%Inh [8] [%],%Inh [9] [%],%Inh [10] [%],%Inh [11] [%],%Inh [12] [%],%Inh [13] [%],%Inh [14] [%],%Inh [15] [%],%Inh [16] [%],%Inh [17] [%],%Inh [18] [%],%Inh [19] [%],%Inh [20] [%]
C[C@@H](Oc1cc(-n2cnc3ccc(-c4ccncc4)cc32)sc1C(N)=O)c1ccccc1Cl [GSK483724],0,85,13,81,13,5,0,17,10,99.3,0,8,29,33,40,33,0,0,–,–
CC(C)c1nc(-c2cccc(NS(=O)(=O)c3ccccc3)c2)c(-c2ccnc(Nc3ccc4c(c3)CN(C)CC4)n2)s1 [GSK1649598],0,0,20,65,0,0,0,43,0,0,99.8,0,0,0,45,11,93.9,99.9,0,0
CSc1nccc(-c2c(-c3ccc(F)cc3)ncn2CCCN2CCOCC2)n1.Cl [SB-217146],0,0,0,0,14,19,0,0,0,28,5,8,38,0,14,0,0,1,33,44
CN1CCN(CCNc2nc3cc(Oc4ccc(NC(=O)Nc5cc(C(F)(F)F)ccc5F)cc4)ccc3[nH]2)CC1.Cl.Cl [GW768504],20,0,0,0,0,2,0,0,8,0,8,9,0,0,0,0,0,14,0,0
N#Cc1cccc(C(=O)NC2CCN(c3ccnc(Nc4ccc(F)cc4)n3)C2)c1 (stereo not shown) [GSK1379708],0,37,0,21,9,0,0,14,0,0,0,0,0,0,23,0,0,0,0,0
CCNCC(Cc1ccccc1)NC(=O)c1cc(Br)c(-c2ccnc3[nH]ccc23)s1.Cl.Cl (stereo not shown) [GSK1383280],55,38,16,36,99.4,99.3,0,39,58,30,92.3,91.7,94.5,93.1,26,74,77,73,0,47
O=C(Nc1cccc(C(F)(F)F)c1)c1cccc(Oc2ccc3nccn3n2)c1,0,17,14,10,17,7,9,81,0,11,0,22,1,0,13,51,0,0,50,0
C[C@@H]1CNc2c(sc3ccc4nc(-c5ccncc5)ccc4c23)C(=O)N1,30,11,0,0,0,27,7,7,15,1,92.7,22,65,0,0,8,49,12,0,8
COc1cc(Nc2nccc(N3CCC(NC(=O)c4cccc(C#N)c4)C3)n2)cc(OC)c1OC (stereo not shown) [GSK1379751],0,47,0,94.5,0,0,0,0,0,0,36,0,7,0,0,0,0,0,0,0
